# Assay results published in the supplement of paper PMC8728848.
# About 410 targets per protein were measured; listed, in parts, are those with the strongest signals and a random draw of the rest.
# How the values were obtained:
# Experiment in all cases: glycan array binding signal (z-score within array); higher = stronger binding
# Conditions in all cases: glycan notation: IUPAC condensed, linker removed
# [1] = target: Fuc(a1-2)Gal(b1-3)GalNAc(b1-3)Gal(a1-4)Gal(b1-4)Glc
# How it was run: (§1)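 The binding signal is a Z-score computed within each array. Data were drawn from 3228 arrays in the Consortium for Functional Glycomics database, restricted to those with a known protein sequence. Scores were averaged over arrays of the same protein sequence at different concentrations or buffers, and over linkers, and negative values can be taken as non-binding.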
# [2] = target: Fuc(a1-2)Gal(b1-4)GlcNAc(b1-3)[Fuc(a1-3)[Gal(b1-4)]GlcNAc(b1-6)]Gal(b1-4)Glc
# How it was run: as §1
# [3] = target: Fuc(a1-2)Gal(b1-4)[Fuc(a1-3)]GlcNAc(b1-2)Man(a1-3)[Fuc(a1-2)Gal(b1-4)[Fuc(a1-3)]GlcNAc(b1-2)Man(a1-6)]Man(b1-4)GlcNAc(b1-4)[Fuc(a1-6)]GlcNAc
# How it was run: as §1
# [4] = target: Fuc(a1-2)Gal(b1-4)[Fuc(a1-3)]GlcNAc(b1-3)GalNAc
# How it was run: as §1
# Fuc(a1-2)[Gal(a1-3)]Gal = target: Fuc(a1-2)[Gal(a1-3)]Gal
# How it was run: as §1
# [5] = target: Fuc(a1-2)[Gal(a1-3)]Gal(b1-3)GlcNAc
# How it was run: as §1
# [6] = target: Fuc(a1-2)[Gal(a1-3)]Gal(b1-4)GlcNAc(b1-3)[Fuc(a1-2)[Gal(a1-3)]Gal(b1-4)GlcNAc(b1-6)]GalNAc
# How it was run: as §1
# [7] = target: Fuc(a1-2)[GalNAc(a1-3)]Gal(b1-3)GlcNAc(b1-3)GalNAc
# How it was run: as §1
# [8] = target: Fuc(a1-2)[GalNAc(a1-3)]Gal(b1-4)GlcNAc(b1-2)Man
# How it was run: as §1
# [9] = target: Fuc(a1-2)[GalNAc(a1-3)]Gal(b1-4)[Fuc(a1-3)]GlcNAc(b1-3)GalNAc
# How it was run: as §1
# [10] = target: Fuc(a1-3)[GalNAc(b1-4)]GlcNAc
# How it was run: as §1
# Fuc(a1-4)GlcNAc = target: Fuc(a1-4)GlcNAc
# How it was run: as §1
# Gal(a1-3)Gal = target: Gal(a1-3)Gal
# How it was run: as §1
# Gal(a1-3)Gal(b1-3)GlcNAc = target: Gal(a1-3)Gal(b1-3)GlcNAc
# How it was run: as §1
# [11] = target: Gal(a1-3)[Gal(a1-4)]Gal(b1-4)GlcNAc
# How it was run: as §1
# Gal(b1-3)GalNAc = target: Gal(b1-3)GalNAc
# How it was run: as §1
# [12] = target: Gal(b1-3)GlcNAc(b1-3)Gal(b1-4)GlcNAc
# How it was run: as §1
# [13] = target: Gal(b1-4)GlcNAc(b1-2)[Gal(b1-4)GlcNAc(b1-6)]Man(a1-6)[GlcNAc(b1-4)][Gal(b1-4)GlcNAc(b1-2)Man(a1-3)]Man(b1-4)GlcNAc(b1-4)GlcNAc
# How it was run: as §1
# [14] = target: Gal(b1-4)GlcNAc(b1-3)Gal(b1-4)GlcNAc(b1-3)Gal(b1-4)GlcNAc(b1-3)Gal(b1-4)GlcNAc(b1-2)[Gal(b1-4)GlcNAc(b1-3)Gal(b1-4)GlcNAc(b1-3)Gal(b1-4)GlcNAc(b1-3)Gal(b1-4)GlcNAc(b1-6)]Man(a1-6)[Gal(b1-4)GlcNAc(b1-3)Gal(b1-4)GlcNAc(b1-3)Gal(b1-4)GlcNAc(b1-3)Gal(b1-4)GlcNAc(b1-2)Man(a1-3)]Man(b1-4)GlcNAc(b1-4)[Fuc(a1-6)]GlcNAc
# How it was run: as §1
# [15] = target: Gal(b1-4)GlcNAc(b1-3)Gal(b1-4)GlcNAc(b1-3)Gal(b1-4)GlcNAc(b1-3)Gal(b1-4)GlcNAc(b1-3)Gal(b1-4)GlcNAc(b1-3)Gal(b1-4)GlcNAc(b1-2)Man(a1-3)[Gal(b1-4)GlcNAc(b1-3)Gal(b1-4)GlcNAc(b1-3)Gal(b1-4)GlcNAc(b1-3)Gal(b1-4)GlcNAc(b1-3)Gal(b1-4)GlcNAc(b1-3)Gal(b1-4)GlcNAc(b1-2)Man(a1-6)]Man(b1-4)GlcNAc(b1-4)GlcNAc
# How it was run: as §1
# [16] = target: Gal(b1-4)GlcNAc(b1-6)GalNAc
# How it was run: as §1
# [17] = target: Gal(b1-4)GlcNAc(b1-6)[Gal(b1-3)]GalNAc
# How it was run: as §1
# [18] = target: Gal3S(b1-3)[Fuc(a1-4)]GlcNAc
# How it was run: as §1
# [19] = target: Gal3S(b1-4)[Fuc(a1-3)]Glc6S
# How it was run: as §1
# [20] = target: GalNAc(b1-3)Gal(a1-4)Gal(b1-4)GlcNAc(b1-3)Gal(b1-4)Glc
# How it was run: as §1
# [21] = target: GalNAc(b1-3)Gal(a1-6)Gal(b1-4)Glc
# How it was run: as §1
# GalNAc(b1-3)GlcNAc = target: GalNAc(b1-3)GlcNAc
# How it was run: as §1
# GalNAc(b1-4)GlcNAc = target: GalNAc(b1-4)GlcNAc
# How it was run: as §1
# [22] = target: GlcNAc(b1-2)Gal(b1-3)GalNAc
# How it was run: as §1
# [23] = target: GlcNAc(b1-2)[GlcNAc(b1-4)]Man(a1-3)[GlcNAc(b1-2)Man(a1-6)]Man(b1-4)GlcNAc(b1-4)GlcNAc
# How it was run: as §1
# [24] = target: GlcNAc(b1-2)[GlcNAc(b1-4)]Man(a1-3)[GlcNAc(b1-4)][GlcNAc(b1-2)Man(a1-6)]Man(b1-4)GlcNAc(b1-4)GlcNAc
# How it was run: as §1
# [25] = target: GlcNAc(b1-3)Gal(b1-4)GlcNAc(b1-3)Gal(b1-4)GlcNAc(b1-2)Man(a1-3)[GlcNAc(b1-3)Gal(b1-4)GlcNAc(b1-3)Gal(b1-4)GlcNAc(b1-2)Man(a1-6)]Man(b1-4)GlcNAc(b1-4)GlcNAc
# How it was run: as §1
# [26] = target: GlcNAc(b1-4)Gal(b1-4)GlcNAc
# How it was run: as §1
# [27] = target: Man(a1-3)[Man(a1-6)]Man(b1-4)GlcNAc(b1-4)[Fuc(a1-6)]GlcNAc
# How it was run: as §1
# [28] = target: Neu5Ac(a2-3)Gal(b1-3)GlcNAc(b1-3)GalNAc
# How it was run: as §1
# [29] = target: Neu5Ac(a2-3)Gal(b1-4)GlcNAc(b1-2)[Neu5Ac(a2-3)Gal(b1-4)GlcNAc(b1-6)]Man(a1-6)[Neu5Ac(a2-3)Gal(b1-4)GlcNAc(b1-2)Man(a1-3)]Man(b1-4)GlcNAc(b1-4)GlcNAc
# How it was run: as §1
# [30] = target: Neu5Ac(a2-3)Gal(b1-4)GlcNAc(b1-3)Gal
# How it was run: as §1
# [31] = target: Neu5Ac(a2-3)Gal(b1-4)GlcNAc(b1-3)[Neu5Ac(a2-3)Gal(b1-4)GlcNAc(b1-6)]GalNAc
# How it was run: as §1
# [32] = target: Neu5Ac(a2-3)Gal(b1-4)[Fuc(a1-3)]GlcNAc(b1-3)GalNAc
# How it was run: as §1
# [33] = target: Neu5Ac(a2-3)Gal(b1-4)[Fuc(a1-3)]GlcNAc(b1-6)[Neu5Ac(a2-3)Gal(b1-3)]GalNAc
# How it was run: as §1
# [34] = target: Neu5Ac(a2-6)Gal(b1-4)GlcNAc(b1-3)Gal(b1-4)GlcNAc
# How it was run: as §1
# [35] = target: Neu5Ac(a2-6)Gal(b1-4)GlcNAc(b1-3)Gal(b1-4)GlcNAc(b1-3)[Neu5Ac(a2-6)Gal(b1-4)GlcNAc(b1-3)Gal(b1-4)GlcNAc(b1-6)]GalNAc
# How it was run: as §1
# [36] = target: Neu5Ac(a2-8)Neu5Ac(a2-3)[GalNAc(b1-4)]Gal(b1-4)Glc
# How it was run: as §1
# [37] = target: Neu5Ac(a2-8)Neu5Ac(a2-8)Neu5Ac(a2-3)[Gal(b1-3)GalNAc(b1-4)]Gal(b1-4)Glc
# How it was run: as §1
# [38] = target: Neu5Gc(a2-3)Gal(b1-4)[Fuc(a1-3)]GlcNAc
# How it was run: as §1
binder,measurement,setting,value
"AT5G24760(45) (Arabidopsis thaliana), Q8LEB2 (protein) MSASSSSFEQPQVITCNAAVAWRAGEPLVMEEVEVSPPQPLEIRIKVVCTSLCRSDLSAWESQSLLPRIFGHEAAGIVESIGEGVTEFEKGDHVLAVFTGECGSCRHCISGKSNMCQVLGMERKGLMHSDQKTRFSIKGKPVYHYCAVSSFSEYTVVHSGCAVKVDPLAPLHKICLLSCGVAAGLGAAWNVADVQKGSSVVIFGLGTVGLSVAQGAKLRGAAQILGVDINPAKAEQAKTFGVTDFINSNDLSEPIPQVIKRMTGGGADFSFECVGDTGIATTALQSCSDGWGMTVTLGVPKAKPEVSAHYGLFLSGKSLKGTLFGGWKPKSDLPSLIDKYMNKEIMIDEFITHNLSFDEINKAFVLMREGKCLRCVLHMPK",glycan array binding signal (z-score),[1],-0.051
same,glycan array binding signal (z-score),[2],0.166
same,glycan array binding signal (z-score),[3],0.395
same,glycan array binding signal (z-score),[4],4.6
same,glycan array binding signal (z-score),Fuc(a1-2)[Gal(a1-3)]Gal,0.984
same,glycan array binding signal (z-score),[5],-0.224
same,glycan array binding signal (z-score),[6],0.627
same,glycan array binding signal (z-score),[7],3.83
same,glycan array binding signal (z-score),[8],-0.179
same,glycan array binding signal (z-score),[9],6.82
same,glycan array binding signal (z-score),[10],1.18
same,glycan array binding signal (z-score),Fuc(a1-4)GlcNAc,1.12
same,glycan array binding signal (z-score),Gal(a1-3)Gal,0.612
same,glycan array binding signal (z-score),Gal(a1-3)Gal(b1-3)GlcNAc,7.36
same,glycan array binding signal (z-score),[11],6.01
same,glycan array binding signal (z-score),Gal(b1-3)GalNAc,0.106
same,glycan array binding signal (z-score),[12],-0.138
same,glycan array binding signal (z-score),[13],-1.03
same,glycan array binding signal (z-score),[14],-0.779
same,glycan array binding signal (z-score),[15],-0.887
same,glycan array binding signal (z-score),[16],1.23
same,glycan array binding signal (z-score),[17],-0.485
same,glycan array binding signal (z-score),[18],0.437
same,glycan array binding signal (z-score),[19],2.68
same,glycan array binding signal (z-score),[20],-0.632
same,glycan array binding signal (z-score),[21],-0.337
same,glycan array binding signal (z-score),GalNAc(b1-3)GlcNAc,0.645
same,glycan array binding signal (z-score),GalNAc(b1-4)GlcNAc,3.23
same,glycan array binding signal (z-score),[22],2.61
same,glycan array binding signal (z-score),[23],1.01
same,glycan array binding signal (z-score),[24],-0.932
same,glycan array binding signal (z-score),[25],1.14
same,glycan array binding signal (z-score),[26],2.53
same,glycan array binding signal (z-score),[27],-0.202
same,glycan array binding signal (z-score),[28],-0.553
same,glycan array binding signal (z-score),[29],-0.601
same,glycan array binding signal (z-score),[30],-0.951
same,glycan array binding signal (z-score),[31],-1.2
same,glycan array binding signal (z-score),[32],3.17
same,glycan array binding signal (z-score),[33],2.76
same,glycan array binding signal (z-score),[34],-0.877
same,glycan array binding signal (z-score),[35],-0.602
same,glycan array binding signal (z-score),[36],-0.388
same,glycan array binding signal (z-score),[37],0.125
same,glycan array binding signal (z-score),[38],-0.203
